# TRHR ag: activates the human TRH receptor; P34981; TRHR cells, calcium flux fluo-8, FDSS agonist mode; activation, % at 2 µM; hit rate 0.18% among 360,000; AID 493084; also: 0% is about no effect
# Target sequence (P34981 whole entry, looked up): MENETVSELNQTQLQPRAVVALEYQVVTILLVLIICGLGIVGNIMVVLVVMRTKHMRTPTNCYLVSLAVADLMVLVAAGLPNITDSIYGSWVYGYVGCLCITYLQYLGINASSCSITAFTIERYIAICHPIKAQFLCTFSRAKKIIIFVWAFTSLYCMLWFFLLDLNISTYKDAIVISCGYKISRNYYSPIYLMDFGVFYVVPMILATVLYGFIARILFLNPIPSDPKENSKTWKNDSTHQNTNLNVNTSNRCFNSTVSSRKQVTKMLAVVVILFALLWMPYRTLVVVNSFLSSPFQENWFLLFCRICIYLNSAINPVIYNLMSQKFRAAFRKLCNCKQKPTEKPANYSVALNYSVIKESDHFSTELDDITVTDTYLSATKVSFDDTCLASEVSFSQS
#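 In this calcium-flux screen, cells bearing human TRHR are dye-loaded with fluo-8, baselined for 10 cycles, then exposed to library compounds; positive kinetic calcium responses during the agonist phase mark hits, with TRH as control.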
# D1 ag: human D1 receptor agonism. hit rate 1% among 360,000. HEK293 T-REx D1 cells, calcium flux, agonist mode. activation, % at 2 µM; also: 0% is about no effect
#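 Inducible HEK293 T-REx D1 cells, force-coupled to calcium signalling, were plated at 4000 cells/well with tetracycline and held overnight at 30 C. After no-wash calcium dye loading, compound-evoked calcium rise over 180 s flagged agonists.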
# D1 potentiator: enhances dopamine response at the human D1 receptor | P21728 | hit rate 0.036% among 360,000 | potentiation, % at 10 µM | HEK293 TREx D1 cells, calcium flux, dopamine EC20 potentiation | AID 504651; in the data active = potentiation above about 30%; also: 0% is about no effect
# D1 antag: human D1 dopamine receptor antagonism; hit rate 3.2% among 360,000; P21728; AID 504652; activity change, negative = inhibition, % at 10 µM; HEK293 TREx D1 cells, calcium flux, dopamine EC80; active compounds read low; in the data active = activity change below about -30%; also: % is scaled to controls: 0 for no effect and ±100 for the full control effect
#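 Using tetracycline-induced force-coupled D1 Hek293 cells and a calcium dye, signals were followed for 180 s after compound, then for 180 s after EC80 dopamine, to detect inhibitors.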
# TRHR PAM: allosterically enhances the human TRH receptor; TRHR cells, fluo-8 calcium fluorescence, EC20 TRH enhancement; enhancement, % at 2 µM; hit rate 0.66% among 360,000; AID 493056; in the data active = enhancement above about 30%; also: 0% is about no effect
#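 Enhancer read-out: after compound pinning and an initial kinetic agonist-mode read, an EC20 of TRH (10 nM final) was injected and fluo-8 calcium signal (Ex 480/Em 530) followed at 1 s/cycle for 100 cycles in TRHR-expressing cells.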
# Numbers without * were called inactive; nt = no result shown. Hits are enriched below; roughly 4.7% of the tested compounds scored in any of these assays. Rule as the data show it, unless noted: active = activation above about 30%; inactive = the rest.
SMILES,TRHR ag,D1 ag,D1 potentiator,D1 antag,TRHR PAM
CC1N(C)c2cccc3cccc(c23)N1C,0.0,0.1,-6.3,-41.3*,-2.4
Cc1nc(C)c(C(=O)NCc2ccc(Cl)cc2)o1,0.4,4.4,-1.3,-61.5*,-2.3
Cc1ccc(-c2c(C(=O)N/N=C/c3cccc(Cl)c3)nnn2-c2nonc2N)cc1,-1.8,16.4,-2.6,-6.0,8.7
Cc1cccc(NC(=O)C(NS(=O)(=O)c2cccc3nsnc23)c2ccccc2)c1C (stereo not drawn),0.5,1.3,0.9,26.6,-2.6
Cc1ccc(CNC(=O)CS(=O)Cc2nc(-c3ccccc3Cl)oc2C)cc1 (stereo not drawn),0.5,4.0,0.7,-41.9*,-5.3
COc1ccc(OCC(=O)Nc2nc3ccc(NC(C)=O)cc3s2)cc1,0.0,-0.5,3.2,6.7,4.1
COc1cc(C(=O)NCC(c2ccc3c(c2)OCO3)N2CCOCC2)cc(OC)c1OC (stereo not drawn),0.1,1.0,-1.4,1.2,0.3
CCCCCC(=O)Nc1cccc(C2=NOC3(C2)C[C@H](C(N)=O)N(C(=O)CCCCC)C3)c1 (stereo partly drawn),-0.1,0.2,4.2,5.0,2.4
Cc1ccc(-c2cc3ncc4c(n3n2)-c2cc(Cl)ccc2OC4)cc1,0.9,-0.7,-3.9,-2.7,-2.9
Cc1cc2c(s1)c1cnn(Cc3cccc(Cn4ncc5c6sc(C)cc6n(C)c5c4=O)c3F)c(=O)c1n2C,-1.0,1.9,7.0,-14.0,2.4
CCOC(=O)C(C)N1C(=O)S/C(=C/c2cc(C)n(-c3ccccn3)c2C)C1=O (stereo not drawn),1.3,1.5,-2.3,-45.1*,4.1
Cn1c(C(=O)NCc2ccccc2F)cc2cc(S(=O)(=O)N3CCCCC3)ccc21,0.4,6.5,-3.9,4.6,0.9
O=C(CC(c1cccs1)N1Cc2ccccc2C1=O)Nc1cccc(F)c1 (stereo not drawn),-1.5,5.4,-3.3,-8.4,4.1
OC(CNCCC(c1ccccc1)c1ccccc1)COc1ccccc1 (stereo not drawn),1.2,10.7,-6.2,-61.0*,7.2
COc1ccc(-n2c(=O)[nH]cc(C(=O)N3CCCc4ccccc43)c2=O)cc1,-0.8,2.4,-3.1,-30.8*,0.2
Cc1cc(C)n(-c2nc3cc(Cl)ccc3nc2N2CCN(c3ccccc3F)CC2)n1,0.1,0.4,4.2,-6.2,-7.6
CC1CCN(C(=O)N2c3ccccc3Sc3ccccc32)CC1,0.7,3.1,2.6,21.6,13.1
Cc1ccc(NC(=O)CCc2c(C)nc3c(-c4ccccc4)c(C)nn3c2C)c(C)c1,-0.1,1.7,2.4,-7.2,10.6
CCSc1nnc(NC(=O)Cc2ccc(OC)c(OC)c2)s1,-0.5,1.6,-8.8,-33.1*,-5.2
CCCOc1ccc(/C=C2\SC(N)=NC2=O)cc1OC,0.1,0.2,-13.9,-42.4*,-20.1
COc1ccc(C)c2sc(N(CCCN(C)C)C(=O)c3ccc4c(c3)OCCO4)nc12,-0.3,66.4*,-13.4,-21.0,-2.1
CCCC(=O)Nc1cccc(Oc2ccc3c(c2)C(=O)NC3=O)c1,-0.9,-0.5,-15.7,12.7,34.6*
Cc1nn(CCC(=O)Nc2ccc(Cl)cc2)c(C)c1S(=O)(=O)N1CCCCC1,1.4,3.2,1.1,3.0,1.7
O=c1oc2c(CN3CCCC3)c(O)ccc2cc1-c1ccccc1,6.5,4.4,-0.6,5.0,-3.6
Cc1ccc(Nc2ncnc3c2cnn3-c2ccc(C)cc2)cc1,-1.1,0.5,-3.5,2.1,5.5
SMILES,TRHR ag,D1 ag,D1 potentiator,D1 antag,TRHR PAM
COc1ccc2[nH]c3c(NCc4ccco4)ncnc3c2c1,-0.3,3.0,-5.2,-17.1,1.5
COc1ccc(C)cc1S(=O)(=O)Nc1cccc(-c2cn3cccnc3n2)c1,0.2,0.8,-2.6,-4.1,30.9*
CN1Cc2c(N3CCOCC3)nc3sc(C(=O)c4ccc(Br)cc4)c(N)c3c2CC1(C)C,0.9,33.9*,-12.1,-48.7*,-3.0
C/C(=N/Nc1ccc([N+](=O)[O-])cc1)c1ccc(C)cc1C,1.9,5.0,1.1,-17.9,-4.6
O=C(OCCN1C(=O)c2ccccc2C1=O)c1cc(S(=O)(=O)N2CCOCC2)ccc1F,-0.2,0.1,-6.3,-24.1,-0.3
CCOc1ccc(-n2c(=O)[nH]cc(C(=O)N3CCCc4ccccc43)c2=O)cc1,-0.1,1.0,-0.3,-0.7,-0.8
O=C(Cn1c(=O)n(Cc2ccco2)c(=O)c2cccnc21)Nc1ccccc1F,-0.3,0.2,3.8,-8.9,0.0
COc1ccc(NC(=O)CN(C)C(=O)CCc2c[nH]c3ccccc23)cc1,-0.3,2.1,-0.5,-8.6,2.1
O=C1CC(c2ccco2)CC2=C1C(c1ccncc1)n1nc(C(F)(F)F)nc1N2 (stereo not drawn),-1.1,2.9,10.1,-0.3,-2.6
COc1ccc(-c2cc(C(=O)N3CCOCC3)no2)cc1OC,-0.5,3.1,-10.8,-32.4*,-9.9
O=C(NC1CCCC1)c1ccc2c(c1)N(Cc1c(F)cccc1Cl)C(=O)c1ccccc1S2,1.8,10.0,-1.6,-8.9,-11.3
O=C(NCCN1CCN(c2ccccc2)CC1)Nc1ccc(Cl)cc1,-0.1,30.0*,-5.2,-32.4*,6.9
COc1cccc(Cn2cccc(NC(=O)NC3CCCCC3)c2=O)c1,-1.2,1.3,-7.8,-31.1*,18.5
CN(C)S(=O)(=O)c1ccc2c(c1)N(CC(=O)Nc1cccc(C(F)(F)F)c1)C(=O)CS2,0.4,1.6,0.1,18.4,-1.6
COc1ccccc1NC(=O)COC(=O)c1c[nH]c2ccccc12,0.1,9.2,-2.0,-21.9,-7.8
C/C(O)=c1/ccc2cccc3nc(C)nc1c23,11.3,47.0*,4.2,-0.9,-0.5
OCCNc1ncnc2c1c(-c1ccccc1)c(-c1ccccc1)n2Cc1ccco1,0.2,3.0,-3.6,-2.4,5.8
CCCCCCSc1ccc(-c2nc3ccc(C)cn3c2NCc2ccccc2)cc1,0.3,-0.5,-9.7,-36.2*,-0.8
CCOc1ccccc1NC(=O)COC(=O)/C=C/c1ccc(OC)c(OC)c1,-0.1,6.2,-4.5,-38.2*,3.4
Cc1cc(C)cc(OCCSc2nc3ccc(NC(=O)COc4ccccc4)cc3s2)c1,0.9,14.5,-0.5,-1.1,8.3
COc1cc(C)ccc1OCc1cc(C(=O)N2CCCCCCC2)no1,-0.6,-0.4,-1.8,-13.0,39.1*
N=c1c2c(-c3ccccc3)c(-c3ccccc3)n(Cc3ccco3)c2ncn1CCCn1ccnc1,1.3,13.7,-1.6,16.2,5.5
O=C(CN1C(=O)C2C3C=CC(C3)C2C1=O)NCc1ccco1 (stereo not drawn),0.0,0.8,30.7*,21.9,8.7
COc1ccc(CCN(C)CCCN2CC(c3ccccc3)CC2=O)cc1OC (stereo not drawn),-1.3,1.6,-6.9,-39.3*,3.3
